Among the data in PubChem BioAssay (NCI) are growth values, retold here.

Compounds without any hit were thinned out: in the full panel of roughly 83,000, 20% have a hit.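 96-well plates, one dose, 48 hours. Percent growth reported; active if below 10.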 Values without a mark were called inactive. Active and inactive are the calls of the source.

For this assay, the system named is KM12 colon. Put plainly: NCI-60 one-dose screen, 48 h (100 = growth as untreated, 0 = no growth, -100 = all killed). The settings on record: 10 µM unless noted. How it is done: Growth inhibition of the KM12 human tumor cell line is measured as a screen for anti-cancer activity. Cells are grown in 96 well plates and exposed to the test compound for 48 hours. Compounds are tested at a single concentration, which is 10^-5 M for most compounds. The reported endpoint is percent growth (GI% or GIPRCNT), where numbers from 0 - 100% represent growth inhibition, and numbers from -100% - 0 represent cell death. For example, a value of 40 represents 60% growth inhibition. A value of 0 means no net growth occurred over the course of the experiment. A value of -40 indicates 40% of cells at the beginning of the experiment died by the end of the experiment. A value of -100 means all cells are dead at the end of the experiment.
NCI-60 Human Tumor Cell Lines Screen was performed using the standard one-dose NCI protocol, which is described in more detail at https://dtp.cancer.gov/discovery_development/nci-60/default.htm.
Compounds with GIPRCNT values below 10 were considered active. Activity score was based on GIPRCNT using the following formula: […]
Score is 0 for GIPRCNT values of 100 or above, 50 for GIPRCNT values of 0, and 100 for GIPRCNT values of -100.
With `CC(=O)O[C@H]1CC[C@]2(C)[C@H]3CC=C4[C@@H]5CC(C)(C)CC[C@]5(C(=O)OCC(COC(=O)C(Cl)Cl)(COC(=O)C(Cl)Cl)NC(=O)C(Cl)Cl)CC[C@@]4(C)[C@]3(C)CC[C@H]2C1(C)C`, the growth was 52.2%.

For `CC(C)=CC[C@@H]1CC2(CC=C(C)C)C(=O)C(OC3(C(=O)c4ccccc4)C(=O)C4(CC=C(C)C)C[C@@H](CC=C(C)C)C(C)(C)C(CC=C(C)C)(C4=O)C3=O)(C(=O)c3ccccc3)C(=O)C(CC=C(C)C)(C2=O)C1(C)C` (stereo not given in full), the growth is 6.68% (active).

For the compound `NS(=O)(=O)c1ccc(CCn2c(SCC(=O)N/N=C/c3ccccc3O)nc3ccccc3c2=O)cc1`, the growth was 34%.

With `COc1ccc(C2c3cccn3-c3ccccc3N2C(C)=O)cc1` (stereo not given), the growth is 80.2%.

As to `O=C(c1ccc(OCCN2CCCCC2)cc1)c1c(-c2ccc(O)cc2)sc2cc(O)ccc12`, the growth was 103%.

`O=C1Nc2ccc(Br)cc2/C1=N/c1nc(-c2ccccc2)cs1`: the growth was 88.3%.

On to `CCOC(=O)Nc1ccc2nc(N3CCCCCC3)sc2c1`, for which the growth is 21.6%.

Turning to `c1coc(CNc2c3ccccc3nc3ccccc23)c1`, the growth was 85.5%.

On to `C=C1C[C@@]2(C)C(CC[C@]3(C)C2CC=C2C4CC(C)(C)C[C@@H](OC(=O)/C(C)=C\C)[C@]4(C(=O)O)CC[C@]23C)C(C)(C)C1=O` (stereo not given in full), for which the growth was 3.05% (active).

As for `CCN(CCC#N)c1ccccc1`, the growth is 114%.

In the case of `COc1cc(NCCC2CCCCN2)c2ncccc2c1OC` (stereo not given), the growth is 87.5%.

Turning to `NC(=O)N/N=C\c1ccc([N+](=O)[O-])o1`, the growth was 98.1%.

`CCCCCCCCCCCCCCCCCC(=O)OCCCCCCCCCCCCC`: the growth is 105%.

Consider `CCN1C(=O)N(CC)C2C1NN=c1s/c(=C\c3ccc(Br)cc3)c(=O)n12` (stereo not given), for which the growth was 6.77% (active).

`C=C(C)[C@@H]1CC[C@]2(C(=O)O)CC[C@]3(C)[C@H](CC[C@@H]4[C@@]5(C)C[C@@H](CC#Cc6ccc(C(C)=O)s6)[C@H](O)C(C)(C)[C@@H]5CC[C@]43C)[C@@H]12`: the growth is 18.1%.

On to `COc1ccc(-n2nc(C(=O)Nc3ccc(F)cc3)nc2-c2cc(OC)c(OC)c(OC)c2)cc1`, for which the growth was 96%.

On to `Brc1ccsc1Br`, for which the growth was 111%.

With `CC(C)(C)OC[C@@H]1N=C(c2ccc(Br)cc2)Nc2nc3ccccn3c2C1=O`, the growth was 49%.

On to `COc1ccc(CC2c3cc(OC)c(OC)cc3CC[N+]2(C)CCC(=O)OCCCCCOC(=O)CC[N+]2(C)CCc3cc(OC)c(OC)cc3C2Cc2ccc(OC)c(OC)c2)cc1OC` (stereo not given), for which the growth was 101%.

Take `Cc1c2c(cc3c1[nH]c1ccccc13)C=NCC2`: the growth is 87%.

Turning to `Clc1ccc(C2=NN[C@H](c3cn(-c4ccccc4)nc3-c3ccccc3)C2)cc1`, the growth is 74%.

Consider `c1cn2cc(-c3ccc4ncn(C5CCCCC5)c4c3)nc(-c3ccc4c(c3)ncn4C3CCCCC3)c2n1`, for which the growth is -61.1% (active).

As to `O=C1/C(=C/c2cc(F)cc(F)c2)Cc2cc(F)cc(F)c21`, the growth was 92.6%.

As for `COc1ccc(-c2nc3c(c(-c4ccc(Cl)cc4)nn3-c3ccccc3)c(-c3ccc(O)cc3)c2C#N)cc1`, the growth was 34.4%.

For `COc1ccc(-n2c(COc3ccc(F)cc3)n[nH]c2=S)cc1`, the growth was 110%.

As for `COc1cc(NC(=O)CSc2nc3ccc(Cl)cc3c(=O)n2-c2ccccc2)cc(OC)c1OC`, the growth is 100%.

With `O=C1OC(/C=C/c2ccccc2)=NC/1=C/c1ccccc1[N+](=O)[O-]`, the growth was 102%.

For the compound `CC(C)c1cccc(C#N)c1`, the growth is 111%.

For the compound `Cc1nn(-c2cccc(Cl)c2)c(C)c1N=Nc1ccc(Br)cc1`, the growth was 100%.

`CCCCCCCCCCCCCC`: the growth is 115%.

For `Cc1csc(N/N=C/c2ccncc2)n1`, the growth is 106%.

Take `O=C(Nc1cccc(C2=NCCN2)c1)c1ccc(N=Nc2ccc(C(=O)Nc3cccc(C4=NCCN4)c3)cc2)cc1`: the growth was 72.8%.

Take `COc1ccc2nc3ccccc3c(NCc3ccc(C)cc3)c2c1`: the growth was 37.3%.

`c1cc2c(cc1-c1cnc3nonc3n1)OCO2`: the growth was 74.8%.

Take `CNC(=O)c1c(NC(=O)c2ccc(C(C)C)cc2)sc2c1CCC(=O)C2`: the growth is -17.9% (active).

Consider `COc1cc(CN(CCC(O)N2CCCC2=O)Cc2ccc3c(c2)OCO3)cc(OC)c1OC` (stereo not given), for which the growth is 105%.

In the case of `COc1ccc2nc(C)cc(Sc3nc4ccccc4s3)c2c1`, the growth is 50.5%.

Regarding `O=C1C(Cl)=C(Nc2cccc3ccccc23)C(=O)c2ccccc21`, the growth was 58.4%.

As to `CN1C(=O)N(C)C2C1NN=c1s/c(=C\c3ccc(C(F)(F)F)cc3)c(=O)n12` (stereo not given), the growth is 16.3%.

Consider `C=C1C(=O)O[C@H]2[C@H]1CC/C(COC(=O)NCc1cccc(OC)c1)=C\CC[C@@]1(C)O[C@@H]21`, for which the growth is 88%.
